Reference: PubChem BioAssay AID1159580 (chemical genetic matrix, 2015)
About 2,000 (36%) of roughly 5,500 compounds were called active. Not shown: some 18% with an inconclusive outcome. Rule as the data show it: active = normalized growth mostly below about 0.91 (no sharp cut-off); inconclusive = no clear call, values can overlap the other calls; inactive = mostly above about 0.92. This is one part of the list.

Experiment: chemical genetic growth profiling, strain panel (AID 1159580);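 also: tested at 20 µM; growth read once vehicle control cultures reached saturation at 30 °C; 1 = growth at the plate median or of vehicle wells; lower values mean less growth of the strain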
Settings: growth OD

Measured: normalized growth

O=c1[nH]cnc2c1ncn2C1O[C@H](CO)[C@@H](O)[C@H]1O (some centres undefined)
inactive: S. cerevisiae deletion strains, locus YJR075W, strain HOC1, active compounds read low 1.01 | S. cerevisiae deletion strains, locus YKL009W, strain mrt4, active compounds read low 0.979 | S. cerevisiae deletion strains, locus YKL068W, active compounds read low 1.01 | S. cerevisiae deletion strains, locus YKL085W, strain MDH1 (second series), active compounds read low 0.998 | S. cerevisiae deletion strains, locus YKL085W, strain MDH1, active compounds read low 0.998 | S. cerevisiae deletion strains, locus YKL160W, strain elf1, active compounds read low 0.986 | S. cerevisiae deletion strains, locus YKL190W, strain CNB1, active compounds read low 1 | S. cerevisiae deletion strains, locus YKR001C, strain vps1, active compounds read low 1.06 | S. cerevisiae deletion strains, locus YKR026C, strain gcn3, active compounds read low 0.984 | S. cerevisiae deletion strains, locus YKR091W, strain srl3, active compounds read low 0.986 | S. cerevisiae deletion strains, locus YLL001W, strain dnm1, active compounds read low 1.01 | S. cerevisiae deletion strains, locus YLL026W, active compounds read low 0.993 | S. cerevisiae deletion strains, locus YLL041C, strain sdh2, active compounds read low 1 | S. cerevisiae deletion strains, locus YLR027C, strain aat2, active compounds read low 0.994 | S. cerevisiae deletion strains, locus YLR039C, strain RIC1, active compounds read low 1.04 | S. cerevisiae deletion strains, locus YLR058C, strain SHM2, active compounds read low 0.999 | S. cerevisiae deletion strains, locus YLR102C, strain apc9, active compounds read low 1.04 | S. cerevisiae deletion strains, locus YLR113W, strain HOG1, active compounds read low 0.978 | S. cerevisiae deletion strains, locus YLR221C, strain rsa3, active compounds read low 0.96 | S. cerevisiae deletion strains, locus YLR258W, strain gsy2, active compounds read low 0.99 | S. cerevisiae deletion strains, locus YLR262C, strain YPT6 (second series), active compounds read low 1.02 | S. cerevisiae deletion strains, locus YLR262C, strain YPT6, active compounds read low 1.05 | S. cerevisiae deletion strains, locus YLR268W, strain sec22, active compounds read low 1.05 | S. cerevisiae deletion strains, locus YLR320W, strain mms22, active compounds read low 0.959 | S. cerevisiae deletion strains, locus YLR330W, strain CHS5, active compounds read low 1.01 | S. cerevisiae deletion strains, locus YLR342W, strain FKS1 (second series), active compounds read low 0.996 | S. cerevisiae deletion strains, locus YLR342W, strain FKS1, active compounds read low 0.989 | S. cerevisiae deletion strains, locus YLR357W, strain rsc2, active compounds read low 0.971 | S. cerevisiae deletion strains, locus YLR370C, strain arc18, active compounds read low 0.991 | S. cerevisiae deletion strains, locus YLR371W, strain rom2, active compounds read low 1.01 | S. cerevisiae deletion strains, locus YLR384C, strain iki3, active compounds read low 0.969 | S. cerevisiae deletion strains, locus YLR418C, strain cdc73, active compounds read low 1.01 | S. cerevisiae deletion strains, locus YML016C, strain PPZ1, active compounds read low 1 | S. cerevisiae deletion strains, locus YML032C, strain rad52, active compounds read low 1.01 | S. cerevisiae deletion strains, locus YML120C, strain ndi1, active compounds read low 1.01 | S. cerevisiae deletion strains, locus YML124C, strain tub3, active compounds read low 1.02 | S. cerevisiae deletion strains, locus YMR058W, strain fet3, active compounds read low 0.992 | S. cerevisiae deletion strains, locus YMR078C, strain ctf18, active compounds read low 1.06 | S. cerevisiae deletion strains, locus YMR125W, strain sto1, active compounds read low 1.01 | S. cerevisiae deletion strains, locus YMR129W, active compounds read low 0.997 | S. cerevisiae deletion strains, locus YMR205C, strain PFK2, active compounds read low 0.984 | S. cerevisiae deletion strains, locus YMR223W, strain ubp8, active compounds read low 1.01 | S. cerevisiae deletion strains, locus YMR231W, strain pep5, active compounds read low 0.977 | S. cerevisiae deletion strains, locus YMR263W, strain SAP30, active compounds read low 1 | S. cerevisiae deletion strains, locus YMR307W, strain GAS1, active compounds read low 1.01 | S. cerevisiae deletion strains, locus YNL067W, strain RPL9B, active compounds read low 1.01 | S. cerevisiae deletion strains, locus YNL071W, strain lat1, active compounds read low 1 | S. cerevisiae deletion strains, locus YNL153C, strain GIM3, active compounds read low 0.99 | S. cerevisiae deletion strains, locus YNL183C, strain NPR1, active compounds read low 0.908 | S. cerevisiae deletion strains, locus YNL209W, strain ssb2, active compounds read low 0.995 | S. cerevisiae deletion strains, locus YNL233W, strain BNI4, active compounds read low 1.02 | S. cerevisiae deletion strains, locus YNL248C, strain rpa49, active compounds read low 0.902 | S. cerevisiae deletion strains, locus YNL250W, strain rad50, active compounds read low 1.03 | S. cerevisiae deletion strains, locus YNL271C, strain bni1, active compounds read low 1.04 | S. cerevisiae deletion strains, locus YNL298W, strain CLA4, active compounds read low 1.03 | S. cerevisiae deletion strains, locus YNL307C, strain MCK1, active compounds read low 1.05 | S. cerevisiae deletion strains, locus YNL322C, strain KRE1 (second series), active compounds read low 0.985 | S. cerevisiae deletion strains, locus YNR049C, strain mso1, active compounds read low 0.978 | S. cerevisiae deletion strains, locus YNR052C, strain pop2, active compounds read low 1.02 | S. cerevisiae deletion strains, locus YOL012C, strain htz1 1.16 | S. cerevisiae deletion strains, locus YOL147C, strain pex11, active compounds read low 1.04 | S. cerevisiae deletion strains, locus YOR001W, strain rrp6, active compounds read low 0.994 | S. cerevisiae deletion strains, locus YOR061W, strain CKA2, active compounds read low 1.01 | S. cerevisiae deletion strains, locus YOR069W, strain VPS5, active compounds read low 1 | S. cerevisiae deletion strains, locus YOR070C, strain gyp1, active compounds read low 0.991 | S. cerevisiae deletion strains, locus YOR080W, strain dia2, active compounds read low 0.99 | S. cerevisiae deletion strains, locus YOR083W, strain WHI5, active compounds read low 0.998 | S. cerevisiae deletion strains, locus YOR106W, strain vam3, active compounds read low 1.01 | S. cerevisiae deletion strains, locus YOR136W, strain idh2, active compounds read low 1.02 | S. cerevisiae deletion strains, locus YOR144C, strain elg1, active compounds read low 1.03 | S. cerevisiae deletion strains, locus YOR184W, strain ser1, active compounds read low 1.05 | S. cerevisiae deletion strains, locus YOR231W, strain MKK1, active compounds read low 0.982 | S. cerevisiae deletion strains, locus YOR265W, strain rbl2, active compounds read low 0.984 | S. cerevisiae deletion strains, locus YOR270C, strain vph1, active compounds read low 0.987 | S. cerevisiae deletion strains, locus YOR290C, strain snf2, active compounds read low 1 | S. cerevisiae deletion strains, locus YOR316C, strain cot1, active compounds read low 1.04 | S. cerevisiae deletion strains, locus YPL051W, strain arl3, active compounds read low 0.977 | S. cerevisiae deletion strains, locus YPL055C, strain LGE1, active compounds read low 1.03 | S. cerevisiae deletion strains, locus YPL078C, strain atp4, active compounds read low 1 | S. cerevisiae deletion strains, locus YPL106C, strain sse1, active compounds read low 1.02 | S. cerevisiae deletion strains, locus YPL240C, strain hsp82, active compounds read low 0.984 | S. cerevisiae deletion strains, locus YPL241C, strain CIN2, active compounds read low 1 | S. cerevisiae deletion strains, locus YPL256C, strain CLN2, active compounds read low 0.965 | S. cerevisiae deletion strains, locus YPR119W, strain clb2, active compounds read low 1.06 | S. cerevisiae deletion strains, locus YPR141C, strain kar3, active compounds read low 1.03 | S. cerevisiae deletion strains, locus YPR163C, strain tif3, active compounds read low 1.02 | S. cerevisiae deletion strains, locus YPR167C, strain met16, active compounds read low 1.02 | S. cerevisiae deletion strains, strain wtn01, active compounds read low 1.04 | S. cerevisiae strains, strain wild type, active compounds read low 1.01
